This is an account of results in PubChem BioAssay (EPA / NIEHS).

Experiment [1] is described as follows: CCTE_Padilla_ZF_Score.Tail: CCTE's 144 Hour Post-fertilization zebrafish Assay Score for Tail Malformation, Padilla Lab (AID 2284414). In short, it runs like this: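 Tail malformations were scored at 6 dpf by two blinded assessors under a stereo microscope. Chorionated embryos had been exposed from 6-8 hpf in sealed wells of 10% Hanks' at 26 C, then rinsed free of chemical at 5 dpf.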

Experiment [2] in a line: CCTE_Padilla_ZF_Score.Blood_pooling: CCTE's 144 Hour Post-fertilization zebrafish Assay Score for Blood Pooling, Padilla Lab (AID 2284415). In short, it runs like this:
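Blood pooling was scored at 6 dpf under a stereo microscope by two blinded assessors, fitted upward against DMSO. Single embryos were dosed at 6–8 hpf in 10% Hanks', kept sealed at 26C (14:10 h cycle) and rinsed at 5 dpf.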

A short description of experiment [3]: CCTE_Padilla_ZF_Score.Any: CCTE's 144 Hour Post-fertilization zebrafish Assay Score for Any Mortality or Malformation, Padilla Lab (AID 2284416). As for the experimental part:
CCTE_Padilla_ZF_Phenotype_Score is a whole embryo, multiplexed assay using zebrafish ova exposed for 144 hours post fertilization on a 96-well plate.CCTE_Padilla_ZF_Score.Any is one of one assay component(s) measured or calculated from the CCTE_Padilla_ZF_Phenotype_Score assay. It is designed to make measurements of zebrafish development as detected with brightfield microscopy of developing zebrafish embryos.Data from the assay component CCTE_Padilla_ZF_Score.Any was analyzed into 1 assay endpoints. This assay endpoint, CCTE_Padilla_ZF_Score.Any, was analyzed in the positive analysis fitting direction relative to DMSO as the negative control and baseline of activity. Using a type of viability reporter, gain-of-signal activity can be used to understand changes in developmentals as they relate to the whole embryo. To generalize the intended target to other relatable targets, this assay endpoint is annotated to the zebrafish development intended target family, where the subfamily is embryonic morphogenesis and mortality.
Zebrafish husbandry: Wild type adult zebrafish (Danio rerio; undefined outbred stock obtained from Aquatic Research Organisms, Hampton, NH, 03842) were housed in an AAALAC-approved animal facility at 28C with a 14:10 h light: dark cycle (lights on at 08:30 h). Adult fish (2-3 females per male; density = 15-20 adults per tank) were kept in one of several 9-liter (L) flow-through colony tanks (Aquaneering Inc., San Diego, CA). All adults in a colony tank were placed in a 2 L (static) breeding tank (Aquatic Habitats, Apopka, FL) one hour prior to light onset. Typically, adults from two to three colony tanks were mated on the same day. Two hours after light onset the adults were returned to the colony tank. All embryos were gathered from each breeder tank, pooled, and placed in a 28C water bath for 2 h, followed by two washes with 0.06% bleach (v/v) in 10% Hanks' Balanced Salt Solution (13.7 mM NaCl 0.54 mM KCl, 25 uM Na2HPO4, 130 uM CaCl2 100 um MgSO4 and 420 um NaHCO3,), hereafter referred to as Hanks' solution, for 5 min in order to remove any residual bacteria or fungi. Immediately following washing, the embryos were examined, and healthy embryos were separated from dead or unfertilized eggs and moved into fresh Hanks'. Chemical exposures: Zebrafish embryos were exposed in 96-well plates. Between 6- and 8-hours post fertilization (hpf), healthy embryos (with chorions) were transferred, one embryo per well, into 96 well (0.5 mL) microtiter plates (Cell Culture-Treated, Flat-Bottom Microplate 96 well [Corning Costar, Kennebunk, ME; Cat 09-761-145]) filled with 200 uL of Hanks' solution. A random number generator was used to assign the order in which the rows of embryos were plated in 96 well plates each week. […]

Experiment [4] concerns SRY-box transcription factor 2 (SOX2) Protein Expression, Deisenroth Lab, SOX2 (gene 6657). The experiment can be described thus: CCTE_Deisenroth_DEVTOX-GLR_Endo_SOX2: CCTE's DevTox GLR-Endo Assay Evaluation of SRY-box transcription factor 2 (SOX2) Protein Expression, Deisenroth Lab (AID 2284412; active means hit-call score of the fitted dose curve at least 0.9, where 1 is the maximum). As for the experimental part:
CCTE_Deisenroth_DEVTOX-GLR_Endo assay is a cell-based, multiplex-readout assay that uses RUES2-GLR, a human pluripotent cell line, with measurements taken at 48 hours after chemical dosing in a 384-well microplateCCTE_Deisenroth_DEVTOX-GLR_Endo_SOX2 is 1 of 4 assay components calculated from the CCTE_Deisenroth_DEVTOX-GLR_Endo assay and it measures the percentage of cells in an ectoderm state. Using a type of inducible fluorescent protein reporter, gain-of-signal activity can be used to understand changes in gene expression with fluorescent microscopy. The percentage SOX2+ cells are determined by calculating the number of SOX2+ cells divided by the cell count. To generalize the intended target to other relatable targets, this assay component is annotated to the transcription factor intended target family, where the subfamily is SRY-related HMG-box.Data from the assay component CCTE_Deisenroth_DEVTOX-GLR_Endo_SOX2 was analyzed as 1 assay endpoint. The endpoint is the percent SOX2+ cell population minus the 0.2% DMSO control in the CCTE_Deisenroth_DEVTOX-GLR_Endo assay. Furthermore, this assay endpoint can be referred to as a secondary readout, because this assay has produced multiple assay endpoints where this one serves as a measure of ectoderm differentiation.
All assay protocols are aligned to the DevTox GLR-Endo assay workflow. […]

Experiment [5] deals with SRY-box transcription factor 17 (SOX17) Protein Expression, Deisenroth Lab, SOX17 (gene 64321). Kind of experiment: CCTE_Deisenroth_DEVTOX-GLR_Endo_SOX17: CCTE's DevTox GLR-Endo Assay Evaluation of SRY-box transcription factor 17 (SOX17) Protein Expression, Deisenroth Lab (AID 2284413). The method, boiled down:
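RUES2-GLR human pluripotent cells were seeded 24 h, then differentiated toward endoderm for 48 h with two chemical exposures 24 h apart (10-point series, 1 nM - 200 uM). Nuclei-stained fixed cells were imaged; endpoint is percent change in SOX17+ cells versus 0.2% DMSO.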

For experiment [6], the system named is Brachyury (BRA) Protein Expression, TBXT (gene 6862). Kind of experiment: CCTE_Deisenroth_DEVTOX-GLR_Endo_BRA: CCTE's DevTox GLR-Endo Assay Evaluation of Brachyury (BRA) Protein Expression, Deisenroth Lab (AID 2284417). In short, it runs like this:
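RUES2-GLR pluripotent cells differentiated 48 h with two chemical exposures 24 h apart, 10-point range 1 nM - 200 uM. Percentage of BRA+ cells per total count by high-content imaging, minus 0.2% DMSO control.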

A short description of experiment [7]: CCTE_Deisenroth_DEVTOX-GLR_Endo_CellCount: Viability Assessment in CCTE's DevTox GLR-Endo Assay, Deisenroth Lab (AID 2284420). In short, it runs like this:
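Viability in differentiating RUES2-GLR cultures is scored by fluorescent nuclear counts after 48 h and two 24-hourly chemical treatments, as percent change from the 0.2% DMSO control.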

The subject of experiment [8] is SRY-box transcription factor 17 (SOX17) Protein Expression, Deisenroth Lab, SOX17 (gene 64321). The experiment can be described thus: CCTE_Deisenroth_DEVTOX-GLR_Pluri_SOX17: CCTE's DevTox GLR-Pluri Assay Evaluation of SRY-box transcription factor 17 (SOX17) Protein Expression, Deisenroth Lab (AID 2284427; active means hit-call score of the fitted dose curve at least 0.9, where 1 is the maximum). The method, boiled down: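 Seed cells 24 h; differentiate 48 h, dosing at 0 and 24 h (1 nM - 200 uM); fix, stain nuclei, image 5 fields per well; count SOX17+ cells over total cells and subtract 0.2% DMSO control.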

The subject of experiment [9] is SRY-box transcription factor 2 (SOX2) Protein Expression, Deisenroth Lab, SOX2 (gene 6657). Kind of experiment: CCTE_Deisenroth_DEVTOX-GLR_Pluri_SOX2: CCTE's DevTox GLR-Pluri Assay Evaluation of SRY-box transcription factor 2 (SOX2) Protein Expression, Deisenroth Lab (AID 2284428). The method, boiled down: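 SOX2 expression frequency is scored in a human pluripotent reporter line, RUES2-GLR, exposed to chemicals twice over 48 h. Imaging-based SOX2+ cell percentage is normalized as change versus 0.2% DMSO.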

Experiment [10] deals with Brachyury (BRA) Protein Expression, Deisenroth Lab, TBXT (gene 6862). Kind of experiment: CCTE_Deisenroth_DEVTOX-GLR_Pluri_BRA: CCTE's DevTox GLR-Pluri Assay Evaluation of Brachyury (BRA) Protein Expression, Deisenroth Lab (AID 2284429; active means hit-call score of the fitted dose curve at least 0.9, where 1 is the maximum). The method, boiled down:
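Percent BRA+ cells (BRA+ count over total cells) by high-content imaging of fixed RUES2-GLR cultures, corrected by 0.2% DMSO control. Cells received two doses over 48-hour differentiation, 1 nM–200 uM, n=4 experiments.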

Records with an inconclusive call do not appear. Calls of active or inactive are those of the source. How the source made its calls, unless noted: active means hit-call score of the fitted dose curve at least 0.9, where 1 is the maximum; inactive means score below 0.9.

As for `COC(F)(C(F)(F)C(F)(F)F)C(F)(C(F)(F)F)C(F)(F)F` (centres undefined), the molecule was called inactive in [1], in experiment [2] and in experiment [3].

For `C=CCOC(F)(C(F)(F)F)C(F)(F)F`, the molecule was called inactive in experiment [1], in experiment [2] and in [3].

As to `NC(=O)c1ccc(N)nc1`, the AC50 – broadly, the concentration giving half of the maximal activity seen – was 71.1 µM (active) in experiment [4]; 21 µM (active) in experiment [5]; 68.7 µM (active) in experiment [6]; 30.6 µM (active) in experiment [7]; 38.1 µM (active) in experiment [9]; 100 µM (active) in experiment [10]. For the same molecule, the molecule was called inactive in [8].

For the molecule `O=S(=O)(F)C(F)(F)C(F)(F)C(F)(F)C(F)(F)F`, the call in [1], in experiment [2] and in [3] was inactive.

Take `CC(F)(F)CC(F)(F)F`: the molecule was called inactive in [1], in experiment [2] and in experiment [3].
